According to PubChem BioAssay:
A number with no mark means an inactive call. For some assays here: Results with a measured potency or affinity are listed apart. The source made the active and inactive calls. Unless noted, no rule for the calls is given here.

Tests used:
[1] = antimalarial activity against Dd2 strain (AID 2302;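 active = growth inhibition above 50% at the single 2 µM test dose, taken to imply half-maximal potency below 2 µM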;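 also: 0% = DMSO untreated growth and 100% = chloroquine plus artemisinin killed control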); conditions: P. falciparum Dd2 in RBCs, LDH growth readout, 72 h; at 2 µM; hits give high values
[2] = HepG2 cytotoxicity, primary screen, cytotoxicity control for P. falciparum antimalarial project, cell-based, ATP luminescence (AID 2303;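 active = inhibition above 50%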;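 also: 0% = DMSO wells and 100% = digitonin-killed cells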); conditions: HepG2 viability, 24-48 h, at 10 µM, hits give high values
[3] = target: L-lactate dehydrogenase (Plasmodium falciparum (isolate CDC / Honduras)) (UniProt Q27743); assay: PfLDH activity inhibition – cell lysate, 3D7 strain, counter-screen for P. falciparum growth inhibition project (AID 2304);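 also: 0% = vehicle and 100% = reference inhibitor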; conditions: P. falciparum 3D7 crude extract, LDH APAD/NBT absorbance; at 2 µM; hits give high values
Sequence of L-lactate dehydrogenase (Plasmodium falciparum (isolate CDC / Honduras)) (Q27743 whole entry, looked up): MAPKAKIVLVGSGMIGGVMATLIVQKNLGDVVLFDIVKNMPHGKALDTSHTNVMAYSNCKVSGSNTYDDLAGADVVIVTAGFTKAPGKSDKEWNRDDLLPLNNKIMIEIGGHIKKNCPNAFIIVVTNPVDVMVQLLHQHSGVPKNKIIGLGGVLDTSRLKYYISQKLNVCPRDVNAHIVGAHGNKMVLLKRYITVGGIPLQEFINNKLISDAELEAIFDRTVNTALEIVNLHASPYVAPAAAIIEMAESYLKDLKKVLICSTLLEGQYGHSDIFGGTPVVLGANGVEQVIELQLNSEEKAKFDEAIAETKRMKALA

[4] = inhibition of 3D7 malaria parasite growth – strain 3D7 (AID 2306);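 also: 0% = DMSO wells and 100% = chloroquine plus artemisinin control wells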; conditions: P. falciparum 3D7 erythrocytic growth, LDH absorbance, 72 h; at 2 µM; hits give high values
[5] = target: Calcium-dependent protein kinase 1 (Plasmodium falciparum (isolate 3D7)) (UniProt P62344); assay: PfCDPK1 kinase inhibitors, biochemical, TCAMS library (AID 1159585; cut-off not given, nearly all actives have IC50 up to about 0.98 µM;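 also: inhibitors leave more ATP so luminescence rises with inhibition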); conditions: recombinant PfCDPK1, Kinase-Glo ATP depletion luminescence
Sequence of Calcium-dependent protein kinase 1 (Plasmodium falciparum (isolate 3D7)) (P62344 whole entry, looked up): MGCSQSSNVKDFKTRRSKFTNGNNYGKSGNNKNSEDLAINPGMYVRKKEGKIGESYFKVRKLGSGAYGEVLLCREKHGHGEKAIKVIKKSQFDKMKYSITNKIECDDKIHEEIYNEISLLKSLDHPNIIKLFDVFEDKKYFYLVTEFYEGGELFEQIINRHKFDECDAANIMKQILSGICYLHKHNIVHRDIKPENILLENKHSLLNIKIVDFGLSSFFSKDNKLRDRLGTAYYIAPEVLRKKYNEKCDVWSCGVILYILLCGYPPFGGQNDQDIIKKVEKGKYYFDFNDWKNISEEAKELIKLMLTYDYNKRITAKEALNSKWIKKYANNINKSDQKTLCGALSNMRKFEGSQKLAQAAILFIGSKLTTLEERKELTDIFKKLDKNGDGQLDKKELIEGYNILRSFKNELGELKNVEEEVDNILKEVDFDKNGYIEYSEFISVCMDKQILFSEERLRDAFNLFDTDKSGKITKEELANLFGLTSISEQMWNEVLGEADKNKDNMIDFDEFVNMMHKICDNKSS

[6] = target: Plasmodium falciparum protein kinase 6 (PK6, PF3D7_1337100) (UniProt Q8IDW1); assay: PfPK6 kinase inhibitors, biochemical, TCAMS library (AID 1159586); conditions: recombinant PfPK6, Kinase-Glo ATP depletion luminescence
Sequence of Plasmodium falciparum protein kinase 6 (PK6, PF3D7_1337100) (Q8IDW1 1-305): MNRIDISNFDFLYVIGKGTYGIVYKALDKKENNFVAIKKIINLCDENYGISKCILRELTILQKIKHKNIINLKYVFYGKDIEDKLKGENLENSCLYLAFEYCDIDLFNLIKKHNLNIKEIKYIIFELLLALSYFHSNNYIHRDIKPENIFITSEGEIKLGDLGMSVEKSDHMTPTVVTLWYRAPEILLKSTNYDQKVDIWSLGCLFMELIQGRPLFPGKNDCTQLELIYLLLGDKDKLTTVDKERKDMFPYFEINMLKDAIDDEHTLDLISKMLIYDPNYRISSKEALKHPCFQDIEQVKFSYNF

[7] = target: Protein kinase 7 (PK7), Plasmodium falciparum 3D7 (PF3D7_0213400) (UniProt Q7YTF7); assay: inhibition of Plasmodium PK7 catalytic activity – biochemical, TCAMS antimalarial set, Kinase-Glo luminescence (AID 1159587); conditions: recombinant PfPK7, Kinase-Glo ATP depletion luminescence
Sequence of Protein kinase 7 (PK7), Plasmodium falciparum 3D7 (PF3D7_0213400) (Q7YTF7 1-343): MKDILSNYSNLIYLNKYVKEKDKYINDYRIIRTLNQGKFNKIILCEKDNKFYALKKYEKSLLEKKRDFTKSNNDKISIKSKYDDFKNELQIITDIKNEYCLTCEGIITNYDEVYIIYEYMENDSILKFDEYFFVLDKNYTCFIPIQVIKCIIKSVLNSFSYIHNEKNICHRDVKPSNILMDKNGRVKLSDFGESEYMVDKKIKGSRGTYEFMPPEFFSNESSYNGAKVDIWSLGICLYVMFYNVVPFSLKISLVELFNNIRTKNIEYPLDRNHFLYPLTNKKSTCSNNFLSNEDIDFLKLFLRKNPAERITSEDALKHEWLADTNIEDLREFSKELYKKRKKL

[8] = target: Calcium-dependent protein kinase 4 (Plasmodium falciparum (isolate 3D7)) (UniProt Q8IBS5); assay: PfCDPK4 kinase inhibitors, biochemical, TCAMS library (AID 1159588; cut-off not given, nearly all actives have IC50 up to about 0.91 µM); conditions: recombinant PfCDPK4, Kinase-Glo ATP depletion luminescence
Sequence of Calcium-dependent protein kinase 4 (Plasmodium falciparum (isolate 3D7)) (Q8IBS5 whole entry, looked up): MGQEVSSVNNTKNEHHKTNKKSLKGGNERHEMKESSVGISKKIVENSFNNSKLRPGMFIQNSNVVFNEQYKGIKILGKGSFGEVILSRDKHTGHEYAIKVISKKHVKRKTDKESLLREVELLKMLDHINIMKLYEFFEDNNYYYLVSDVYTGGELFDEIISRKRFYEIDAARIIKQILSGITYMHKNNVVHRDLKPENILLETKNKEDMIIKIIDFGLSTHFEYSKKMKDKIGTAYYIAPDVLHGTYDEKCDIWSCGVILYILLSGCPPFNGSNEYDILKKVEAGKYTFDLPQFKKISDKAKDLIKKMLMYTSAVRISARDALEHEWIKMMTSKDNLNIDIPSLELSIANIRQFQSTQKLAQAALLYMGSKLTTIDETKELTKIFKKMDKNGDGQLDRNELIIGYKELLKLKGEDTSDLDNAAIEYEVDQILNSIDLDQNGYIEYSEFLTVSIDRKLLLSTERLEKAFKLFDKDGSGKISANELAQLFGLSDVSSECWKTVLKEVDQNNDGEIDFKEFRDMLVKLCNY

| SMILES | growth inhibition [1] | inhibition [2] | inhibition [3] [%] | growth inhibition [4] | outcome [5] | outcome [6] | outcome [7] | outcome [8] |
| --- | --- | --- | --- | --- | --- | --- | --- | --- |
| CC(C)(C)[C@@H](Nc1ccc(C#N)c2ccccc12)C(=O)NC1(Cc2ccc(O)c(Br)c2)CCCC1 | 16% | 2% | -2 | 84% (active) | inactive | inactive | inactive | inactive |
| CC(=O)Nc1ccc(CCNC(C)Cc2ccc(C(=O)Nc3ccc(CC(C)NCCc4cccc(Cl)c4)cc3)cc2)cc1 (stereo not given) | 84% (active) | 50% (active) | -7 | 100% (active) | inactive | inactive | inactive | inactive |
| COc1cc2c(cc1S(=O)(=O)c1ccc(NC(=O)c3ccc4ccccc4c3)cc1)CCN(C)CC2 | 28% | 2% | -4 | 99% (active) | inactive | inactive | inactive | inactive |
| O=C(Nc1cccnc1)c1cc(C(=O)Nc2cccnc2)cc([N+](=O)[O-])c1 | 100% (active) | -12% | -2 | 100% (active) | inactive | inactive | inactive | inactive |
| Cc1cccc2[nH]c(-c3cccc(-c4cccc(NC(=O)COc5ccccc5C(N)=O)c4)c3)nc12 | 88% (active) | 22% | -2 | 100% (active) | inactive | inactive | inactive | inactive |
| CC1(C)N=C(N)N=C(N)N1OCc1cccc2c1ccc1ccccc12 | 97% (active) | 63% (active) | 4 | 95% (active) | inactive | inactive | inactive | inactive |
| CN1CCC(NCc2ccc(-c3ccc(Cl)cc3)cc2)CC1 | 43% | 50% (active) | 6 | 99% (active) | inactive | inactive | inactive | inactive |
| COc1ccc2ncc(C#N)c(CCN3CCC(NCc4ccc5c(c4)NC(=O)CO5)CC3)c2c1 | 43% | 25% | -3 | 99% (active) | inactive | inactive | inactive | inactive |
| O=C(CC1SC(N2N=C(c3cccs3)CC2c2ccccc2)=NC1=O)Nc1ccc(Cl)cc1 (stereo not given) | 88% (active) | 18% | 2 | 83% (active) | inactive | inactive | inactive | inactive |
| CCN(CC)CCN(Cc1ccc(-c2ccc(C(F)(F)F)cc2)cc1)C(=O)Cn1c(CCc2cccc(F)c2F)nc(=O)c2cc(F)ccc21 | 45% | 15% | 0 | 98% (active) | inactive | inactive | inactive | inactive |
